PubChem BioAssay (Tox21)
Inconclusive results are not listed. Where a call stands in place of a potency, no number is given. Calls of active or inactive are those of the source. Unless noted, the call rests on the fitted dose curve; in most records, active means well fitted curve in the direction sought with a large enough effect in the repeat runs; inconclusive means weak or mixed curves; inactive means no such curve, though single readings can be large; an effect the other way counts as inactive or inconclusive.

Experiments:
[1] = qHTS assay to identify small molecule antagonists of the vitamin D receptor (VDR) signaling pathway - cell viability counter screen (AID 743225); details: VDR-bla HEK293T viability, CellTiter-Glo luminescence, 16 h; series mostly up to 61 µM; further: nearly all actives have a fitted effect of over 50% in size
How it was run: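 HEK293T VDR-bla; cpd + 1a,25-(OH)2D3 3 nM final, 16 h 37C/5% CO2; B/G FRET substrate 2 h RT; then CellTiter-Glo 30 min RT, luminescence.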

[2] = qHTS assay to identify small molecule agonists of the NFkB signaling pathway (AID 1159509; active means well fitted curve in the direction sought with a large enough effect in the signal ratio in the repeat runs, not every such curve was filed as active; the % refers to the signal ratio); details: NFkB-bla ME-180 cells, beta-lactamase FRET ratio, 5 h; series mostly up to 61 µM
How it was run: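 Agonist activity was read as beta-lactamase-driven FRET change (460 and 530 nm emission, 405 nm excitation) following 1.5 hr substrate loading at room temperature. Beforehand, ME-180 NFkB-bla reporter cells were treated with compounds for 5 hr at 37 C.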

[3] = qHTS assay to identify small molecule agonists of the NFkB signaling pathway - cell viability counter screen (AID 1159515; calls by dose curve; further: nearly all actives have a fitted effect of over 55% in size); details: NFkB-bla ME-180 viability, CellTiter-Glo luminescence, 5 h; series mostly up to 61 µM
How it was run: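 Counter screen run alongside the NFkB-bla agonist assay: ME-180 reporter cells exposed to compounds for 5 hr, then lysed with CellTiter-Glo in the same wells. Luminescence, read after 30 min, reflects viable cells.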

[4] = qHTS assay to identify small molecule agonists of the endoplasmic reticulum stress response signaling pathway (AID 1159516; active means well fitted activation curve with a large enough effect in the signal ratio in the repeat runs, not every such curve was filed as active; the % refers to the signal ratio); details: ESRE-bla HeLa, ER stress beta-lactamase reporter, 5 h; series mostly up to 61 µM
How it was run: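 For this screen, HeLa cells stably carrying beta-lactamase under the ER stress response element received test compounds, positive controls or DMSO for 5 hr at 37 C; B/G FRET substrate was then added and dual-wavelength emission recorded.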

[5] = qHTS assay to identify small molecule agonists of the endoplasmic reticulum stress response signaling pathway - cell viability counter screen (AID 1159517; calls by dose curve; further: nearly all actives have a fitted effect of over 50% in size); details: ESRE-bla HeLa viability, CellTiter-Glo luminescence, 5 h; series mostly up to 61 µM
How it was run: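 In parallel with the ESRE reporter read, cytotoxicity was scored by CellTiter-Glo luminescence (30 min, room temperature) on HeLa ESRE-bla cells dosed for 5 hr.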

[6] = qHTS assay to identify small molecule antagonists of the retinoid-related orphan receptor gamma (ROR-gamma) signaling pathway - cell viability counter screen (AID 1159520); details: Tet-on RORgamma CHO cells viability, ATP luminescence, 16 h; series mostly up to 92.4 µM; further: nearly all actives have a fitted effect of over 50% in size
How it was run: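 Tet-on ROR gamma CHO cells were given compounds for 2 hr, then doxycycline hyclate at 1 uM final, and incubated 16 hr at 37 C. Viability was measured as ATP content by CellTiter-Glo luminescence.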

[7] = qHTS assay to identify small molecule agonists of the AP-1 signaling pathway - cell viability counter screen (AID 1159525; calls by dose curve; further: nearly all actives have a fitted effect of over 55% in size); details: ME-180 AP-1-bla cells viability, ATP luminescence, 5 h; series mostly up to 76.8 µM
How it was run: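 Same-well cytotoxicity counter screen of the Tox21 10K library in ME-180 cells. The readout is ATP-dependent luminescence after 5 h compound treatment. Data are normalised to DMSO and tetra n-octyl ammonium bromide controls.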

[8] = qHTS assay to identify small molecule agonists of the AP-1 signaling pathway (AID 1159526; calls by dose curve); details: ME-180 (cervical carcinoma) AP-1-bla reporter, beta-lactamase FRET ratio, 5 h; series mostly up to 76.8 µM
[9] = molecular target: Retinoic acid receptor RXR-alpha (Homo sapiens) (UniProt P19793); assay: qHTS assay to identify small molecule agonists of the RXR signaling pathway (AID 1159527; calls by dose curve; further: nearly all actives have a fitted effect of over 35% in size; further: potency means the concentration at half of the fitted maximal effect); details: HEK293T RXRa-UAS-bla, beta-lactamase ratio, 16 h; series mostly up to 76.8 µM
Retinoic acid receptor RXR-alpha (Homo sapiens), sequence (P19793 whole entry, looked up): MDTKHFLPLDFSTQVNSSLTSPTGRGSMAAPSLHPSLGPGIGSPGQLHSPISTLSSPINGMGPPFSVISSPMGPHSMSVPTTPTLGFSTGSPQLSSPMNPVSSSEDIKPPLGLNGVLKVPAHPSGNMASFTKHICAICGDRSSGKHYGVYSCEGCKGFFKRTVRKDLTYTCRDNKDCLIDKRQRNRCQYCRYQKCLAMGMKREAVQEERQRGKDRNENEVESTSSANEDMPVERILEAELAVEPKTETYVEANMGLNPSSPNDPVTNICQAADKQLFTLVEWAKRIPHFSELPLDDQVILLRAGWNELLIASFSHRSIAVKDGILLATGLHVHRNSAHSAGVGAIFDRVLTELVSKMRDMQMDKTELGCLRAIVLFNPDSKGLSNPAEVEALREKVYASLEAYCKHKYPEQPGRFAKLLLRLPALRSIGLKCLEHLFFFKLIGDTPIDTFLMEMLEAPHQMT
How it was run: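 Cells plated at 2,000/well, rested 5 hr at 37 C, pin-dosed with DMSO compound solutions, incubated 16 hr, then loaded with B/G FRET substrate for 2 hr at RT before dual-emission fluorescence reading.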

[10] = qHTS assay to identify small molecule agonists of the RXR signaling pathway - cell viability counter screen (AID 1159529); details: RXR-alpha-bla HEK293T viability, CellTiter-Glo, 16 h; series mostly up to 76.8 µM;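 further: HEK 293T cells carrying an RXR-alpha UAS beta-lactamase reporter; nearly all actives have a fitted effect of over 50% in size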
How it was run: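 Steps: seed RXR-alpha-UAS-bla HEK 293T cells in assay medium containing 2% charcoal-stripped FBS; incubate 5 hr; add compounds in DMSO; incubate 16 hr at 37 C; after the bla read, add CellTiter-Glo and read luminescence at 30 min.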

[11] = qHTS assay to identify small molecule antagonists of the retinoid acid receptor (RAR) signaling pathway - cell viability counter screen (AID 1159551); details: C3RL4 cells viability, ATP luminescence (CellTiter-Glo), 6 h; series mostly up to 92.4 µM; further: nearly all actives have a fitted effect of over 35% in size
How it was run: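 Measured by luminescent ATP detection, viability reflects C3RL4 cells treated 6 h at 37 C with test chemicals in the presence of 1 uM (final) retinol.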

[12] = qHTS assay to identify small molecule antagonists of the retinoic acid receptor (RAR) signaling pathway (AID 1159552; further: nearly all actives have a fitted effect of over 50% in size); details: C3RL4 RARE luciferase reporter, retinol-stimulated, 6 h; series mostly up to 92.4 µM
How it was run: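 Retinol at 1 uM final stimulated RARE-luciferase expression in C3RL4 cells exposed to test compounds for 6 hr at 37 C. Reduced luminescence, read 30 min after detection reagent, indicated pathway antagonism.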

[13] = qHTS assay to identify small molecule agonists of the retinoic acid receptor (RAR) signaling pathway (AID 1159553); details: C3RL4 RARE luciferase reporter, agonist, 6 h; series mostly up to 73.3 µM
How it was run: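 6 hr compound exposure (DMSO vehicle) of overnight-plated C3RL4 RARE-luc cells at 37 C; luminescence quantified after 30 min RT with luciferase reagent.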

[14] = qHTS assay to identify small molecule agonists of the vitamin D receptor (VDR) signaling pathway - cell viability counter screen (AID 743224); details: VDR-bla HEK293T viability, CellTiter-Glo luminescence, 16 h; series mostly up to 62.6 µM; further: nearly all actives have a fitted effect of over 50% in size; further: potency means the concentration at half of the fitted maximal effect
How it was run: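 Counter screen for cytotoxicity: VDR-bla cells at 2,000 cells/well, 16 h compound exposure, then CellTiter-Glo luminescence after the beta-lactamase measurement.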

[15] = qHTS assay to identify small molecule antagonists of the estrogen related receptor (ERR) signaling pathway - cell viability counter screen (AID 1224818); details: ERR reporter cell line viability counter screen; series mostly up to 46.1 µM
How it was run: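 Compounds dissolved in DMSO were applied to ERR cells seeded at 2,000 per well 6 h earlier. Cell viability followed 17.5 h later via 30-min CellTiter-Fluor fluorescence.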

[16] = qHTS assay to identify small molecule antagonists of the estrogen related receptor (ERR) signaling pathway (AID 1224819); details: ERR reporter cell line, luciferase inhibition; series mostly up to 46.1 µM
How it was run: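 Compounds dissolved in DMSO were pin-transferred onto ERR cells that had been plated 6 h earlier, and cells were then incubated 18 h at 37 C; signal was luciferase luminescence via One-Glo.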

[17] = qHTS assay to identify small molecule agonists of the estrogen related receptor (ERR) signaling pathway (AID 1224820); details: ERR reporter cell line, luciferase agonist mode; series mostly up to 46.1 µM
How it was run: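 After 6 h plating (2,000 cells/well) and 18 h compound treatment at 37 C, ERR cells were lysed with One-Glo and luminescence read after 30 min at room temperature.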

[18] = qHTS assay to identify small molecule antagonists of the estrogen related receptor signaling pathway with the pleiotropic PPARgamma coactivator (PGC) cell viability counter screen (AID 1224822); details: ERR/PGC reporter cell line viability counter screen; series mostly up to 46.1 µM
How it was run: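 Counter screen for cell viability: PGC/ERR cells, 6 h pre-incubation after plating, 17.5 h compound exposure at 37 C, fluorescence from CellTiter-Fluor after 30 min.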

[19] = qHTS assay to identify small molecule agonists of the estrogen related receptor signaling pathway with the pleiotropic PPARgamma coactivator (PGC) (AID 1224823); details: ERR/PGC reporter cell line, luciferase agonist mode; series mostly up to 46.1 µM
How it was run: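 Luminescence from One-Glo reagent (30 min, room temperature) was read after 18 h compound treatment at 37 C of PGC/ERR cells plated 6 h beforehand; compounds delivered in DMSO by pin tool.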

| SMILES | outcome [1] | outcome [2] | outcome [3] | outcome [4] | Potency [5] | Potency [6] | Potency [7] | outcome [8] | Potency [9] | Potency [10] | Potency [11] | Potency [12] | Potency [13] | Potency [14] | outcome [15] | outcome [16] | outcome [17] | outcome [18] | outcome [19] |
| --- | --- | --- | --- | --- | --- | --- | --- | --- | --- | --- | --- | --- | --- | --- | --- | --- | --- | --- | --- |
| N#CC(Cl)(Cl)Cl | inactive | inactive | inactive | inactive | inactive | inactive | inactive | inactive | inactive | inactive | inactive | inactive | inactive |  |  |  |  |  |  |
| Clc1cccc(N2CCNCC2)c1 | inactive | inactive | inactive | inactive | inactive | inactive | inactive | inactive | inactive | inactive | inactive | inactive | inactive | inactive |  |  |  |  |  |
| ClC(Cl)C(Cl)Cl | inactive | inactive | inactive | inactive | inactive | inactive | inactive | inactive | inactive | inactive | inactive | inactive | inactive |  |  |  |  |  |  |
| C1CCC(C2CCCCC2)CC1 |  | inactive | inactive | inactive | inactive | inactive | inactive | inactive | 38.9 µM (active) |  | inactive | inactive | inactive |  |  |  |  |  |  |
| CNC(=O)Oc1ccccc1C1OCCO1 | inactive | inactive | inactive | inactive | inactive | inactive | inactive | inactive | inactive | inactive | inactive | inactive | inactive |  |  |  |  |  |  |
| CNCC(=O)c1ccc(O)c(O)c1 | inactive | inactive | inactive | inactive | inactive | inactive | inactive | inactive |  | inactive | inactive |  |  | inactive |  |  |  |  |  |
| CC(=O)[C@H]1CC[C@H]2[C@@H]3CC[C@H]4C[C@H](O)CC[C@]4(C)[C@H]3C(=O)C[C@]12C | inactive | inactive | inactive | inactive | inactive | inactive | inactive | inactive |  |  | inactive | inactive | inactive | inactive | inactive | inactive | inactive | inactive | inactive |
| C[C@H]1CCC[C@H](O)CCCCCc2cc(O)cc(O)c2C(=O)O1 | inactive | inactive | inactive | inactive | inactive | inactive | inactive | inactive | inactive |  | inactive | inactive | inactive | inactive |  |  |  |  |  |
| CCOC(=O)/C=C(C)/C=C/C[C@@H](C)CCCC(C)C | inactive | inactive | inactive | inactive | inactive | inactive | inactive | inactive | inactive | inactive | inactive |  | inactive | 34.7 µM (active) |  |  |  |  |  |
| C[N+](C)=CCl | inactive | inactive | inactive | inactive | inactive | inactive | inactive | inactive | inactive | inactive | inactive | inactive | inactive | inactive |  |  |  |  |  |
| ClC(Cl)Br | inactive | inactive | inactive | inactive | inactive | inactive | inactive | inactive | inactive | inactive | inactive | inactive | inactive |  |  |  |  |  |  |
| OC(c1ccccc1)(c1ccccc1)C1CCNCC1 | inactive | inactive | inactive | inactive | inactive | inactive | inactive | inactive | inactive | inactive | inactive |  | inactive |  |  |  |  |  |  |
| Cc1nc(N)nc(N)n1 | inactive | inactive | inactive | inactive | inactive | inactive | inactive | inactive | inactive | inactive | inactive | inactive | inactive | inactive |  |  |  |  |  |
| CCCCCCBr | inactive | inactive | inactive | inactive | inactive | inactive | inactive | inactive | inactive | inactive | inactive | inactive | inactive | inactive |  |  |  |  |  |
| O=C(Oc1ccc(Br)cc1)N1CCN2CCC1CC2 | inactive | inactive | inactive | inactive | inactive | inactive | inactive | inactive | inactive | inactive | inactive | inactive | inactive | inactive |  |  |  |  |  |
| CNC(=O)Oc1c(C(C)(C)C)cc(C)cc1C(C)(C)C | inactive | inactive | inactive | inactive | inactive | inactive | inactive | inactive | inactive | inactive | inactive | inactive | inactive |  |  |  |  |  |  |
| C[C@]12CC[C@H]3[C@@H](CC=C4C[C@@H](O)CC[C@@]43C)[C@@H]1CC[C@@H]2O | inactive | inactive | inactive | inactive | inactive | inactive | inactive | inactive | inactive |  | inactive | inactive | inactive | inactive |  |  |  |  |  |
| Cc1cnc[nH]1 | inactive | inactive | inactive | inactive | inactive | inactive | inactive | inactive | inactive | inactive | inactive | inactive | inactive | inactive |  |  |  |  |  |
| ClCC(Cl)(Cl)Cl | inactive | inactive | inactive | inactive | inactive | inactive | inactive | inactive |  | inactive | inactive | inactive | inactive | inactive |  |  |  |  |  |
